Screening results deposited in PubChem by National Center for Advancing Translational Sciences (NCATS).
Hits are enriched below; roughly 12% of the tested compounds scored in any of these assays.
Sfp PPTase inh = qHTS Assay for Inhibitors of Bacillus subtilis Sfp phosphopantetheinyl transferase (PPTase). Potency, µM, hits mostly inhibitors. 4'-phosphopantetheinyl transferase ffp (Bacillus subtilis), Q9F4F7. Biochemical Sfp PPTase activity, qHTS. 3.5% of 310,000 active. AID 1490, 2009;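 note: the enzyme is Sfp with the accession as filed and its product quenches rhodamine fluorescence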
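Step 1, compound plus 15 nM Sfp-PPTase, 15 min, room temperature. Step 2, add rhodamine-CoA (5 uM) and BHQ-2-YbbR (12.5 uM). Step 3, read 525/598 nm fluorescence at 0 and 30 min.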
BAZ2B inh = qHTS Assay for Inhibitors of BAZ2B. Bromodomain adjacent to zinc finger domain protein 2B (Homo sapiens), Q9UIF8. Potency, µM (series often up to 114 µM), usual class: inhibitors. AlphaScreen BAZ2B-H3K14Ac peptide displacement. 4.4% of 360,000 active; note: nearly all actives have a fitted effect of over 60% in size
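AlphaScreen displacement of biotin-H3(5-23)K14Ac peptide (50 nM final) from BAZ2B (50 nM final) in PBS pH 7.4, 0.01% Tween-20; complex preformed 30 min RT, then compounds (top 110 uM) 30 min RT, beads 20 min dark.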
HP1b chromo inh = HTS for Inhibitors of HP1-beta Chromodomain Interactions with Methylated Histone Tails. Chromobox protein homolog 1 (Homo sapiens), P83916. AlphaScreen HP1-beta / biotin-H3K9me3 peptide binding. Potency, µM (titrated, usually from 114 µM), most hits filed as inhibitors. 0.56% of 390,000 active; note: nearly all actives have a fitted effect of over 70% in size
Target sequence (P83916 whole entry, looked up): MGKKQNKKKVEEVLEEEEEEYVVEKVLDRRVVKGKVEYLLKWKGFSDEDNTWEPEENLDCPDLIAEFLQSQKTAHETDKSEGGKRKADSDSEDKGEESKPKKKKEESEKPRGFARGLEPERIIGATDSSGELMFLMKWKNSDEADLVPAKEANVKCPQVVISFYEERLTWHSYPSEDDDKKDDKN
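AlphaScreen: HP1-beta (50 nM) preformed 30 min with biotin-H3(1-18)K9me3 peptide (50 nM) in PBS pH 7.4, 0.01% Tween-20. Compound added for 30 min at RT, then streptavidin donor/nickel chelate acceptor beads (10 ug/mL) for 30 min.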
JMJD2A Tudor inh = qHTS Assay for Inhibitors of JMJD2A-Tudor Domain | AID 504339, 2011 | Potency, µM (top dose mostly 114 µM), most hits filed as inhibitors | 4.4% of 390,000 active | AlphaScreen JMJD2A-Tudor / H3K4me3 peptide binding; note: nearly all actives have a fitted effect of over 50% in size
L3MBTL1 block = qHTS Assay for the Inhibitors of L3MBTL1; Lethal(3)malignant brain tumor-like protein 1 (Homo sapiens), Q9Y468; AlphaScreen L3MBTL1–H3K9me1 peptide binding; Potency, µM (highest dose often 57.1 µM), actives largely listed as inhibitors; 0.66% of 230,000 active; AID 485360, 2010; note: nearly all actives have a fitted effect of over 60% in size
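L3MBTL1 50 nM + b-AHA-H3(1-15)K9me1 75 nM, 30 min RT; compound added, 30 min RT; streptavidin donor/Ni-chelate acceptor beads 10 ug/mL each final, 30 min RT dark; AlphaScreen read.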
G9a block = qHTS Assay for Inhibitors of Histone Lysine Methyltransferase G9a | G9a H3K9 monomethylation, AlphaScreen, 2 h | Potency, µM (top dose mostly 102 µM), actives largely listed as inhibitors | 8.8% of 350,000 active | AID 504332, 2011; note: nearly all actives have a fitted effect of over 75% in size
Target sequence (Q96KQ7 913-1193 limits assumed): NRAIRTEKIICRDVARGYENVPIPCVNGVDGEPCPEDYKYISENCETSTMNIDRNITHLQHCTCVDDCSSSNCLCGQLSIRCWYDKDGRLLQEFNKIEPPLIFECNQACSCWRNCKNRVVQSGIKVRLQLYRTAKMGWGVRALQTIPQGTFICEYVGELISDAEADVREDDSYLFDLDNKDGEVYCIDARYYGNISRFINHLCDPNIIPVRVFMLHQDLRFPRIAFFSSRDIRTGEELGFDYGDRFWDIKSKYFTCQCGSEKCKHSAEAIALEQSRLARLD
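G9a (20 nM) preincubated 15 min RT with compounds, then 500 nM biotinylated H3K9 peptide and 20 uM SAM added; 2 h RT reaction. Monomethyl-H3K9 product detected by AlphaScreen with anti-H3K9me1 antibody, streptavidin donor and anti-rabbit IgG acceptor beads.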
Of the large screens only hits and unclear results are named; the others gave an inactive call. Calls come from the whole dose curve; as a rule, active = well fitted curve in the direction sought with a large enough effect; inconclusive = small, poorly fitted or top-dose-only effect, or another doubt; inactive = no such curve, though single readings can be large; an effect the other way counts as inactive or inconclusive.

COC(=O)c1ccc2c(c1)C(C)(C)C(/C=C/c1ccccc1O)=[N+]2C	Sfp PPTase inh 11.2µM, BAZ2B inh 8.91µM, HP1b chromo inh inconclusive, JMJD2A Tudor inh 56.2µM, G9a block inconclusive
CC(C(=O)O)N1C(=O)C2C3CC(C2C1=O)C1C(c2ccccc2)c2sc(=O)[nH]c2SC31 (configuration not stated)	none
Cc1ccc(S(=O)(=O)Nc2ccc(-n3cnnn3)cc2)c(C)c1	none (no result: Sfp PPTase inh)
CCN(C(=O)COC(=O)c1ccccc1Nc1ccccc1)c1c(N)n(Cc2ccccc2)c(=O)[nH]c1=O	none (no result: Sfp PPTase inh, BAZ2B inh, L3MBTL1 block, G9a block)
CCOC(=O)C1=C(c2ccccc2)OC(N)=C(C#N)C1c1ccncc1 (configuration not stated)	Sfp PPTase inh inconclusive, G9a block 45µM
CN(C)CCN1C(=O)C(=O)/C(=C(/O)c2ccccc2)C1c1ccccc1F (configuration not stated)	none
Cc1cccc(C)c1OCC(=O)NNC(=S)NC(=O)C1CC1	G9a block 20µM (no result: L3MBTL1 block)
CC(C)(CNc1ccc(C(F)(F)F)cc1[N+](=O)[O-])N1CCOCC1	BAZ2B inh inconclusive, JMJD2A Tudor inh inconclusive, G9a block 71µM (no result: L3MBTL1 block)
Cc1nc2[nH]c(=S)[nH]c2cc1Br	JMJD2A Tudor inh 45µM, G9a block 4µM
c1ccc(-n2nc3c(ccc4cnnc43)[nH]2)cc1	BAZ2B inh 50µM, G9a block 18µM
COc1ccc(NC(=O)CSc2nc(-c3cccs3)cc(C(F)(F)F)n2)c(OC)c1	none (no result: Sfp PPTase inh, L3MBTL1 block)
O=C(CC1C(=O)NCCN1Cc1cccc(Oc2ccccc2)c1)NCC1CCOCC1 (configuration not stated)	G9a block 45µM
CNC[C@H](Cc1cccc2ccccc12)NC[C@H](CCSC)NCC1CCC(C(C)(C)C)CC1 (some centres not stated)	none (no result: Sfp PPTase inh, BAZ2B inh, HP1b chromo inh, JMJD2A Tudor inh, G9a block)
CC1CN(S(=O)(=O)c2cccc(C(=O)Nc3cc(Cl)ccc3N3CCOCC3)c2)CC(C)O1 (configuration not stated)	none (no result: Sfp PPTase inh)
COc1ccc(CCNCc2cc(C)n(-c3ccc(OC)cc3)c2C)cc1	Sfp PPTase inh inconclusive, BAZ2B inh 28µM, HP1b chromo inh inconclusive, JMJD2A Tudor inh 20µM (no result: L3MBTL1 block)
O=C1CC(NCC2CCCO2)C(=O)N1c1ccc(Cl)cc1 (configuration not stated)	G9a block 45µM
COc1ccccc1C(=O)NC(=S)Nc1cccc2cc(O)ccc12	JMJD2A Tudor inh inconclusive (no result: Sfp PPTase inh, BAZ2B inh, L3MBTL1 block, G9a block)
O=C(CSc1nccn1-c1ccc(Cl)cc1)N1CCCc2ccccc21	BAZ2B inh 35µM, HP1b chromo inh inconclusive, JMJD2A Tudor inh inconclusive, G9a block 50µM
Cc1ccc(-c2nc(C#N)c(N3CCCCC3)o2)cc1	BAZ2B inh inconclusive, G9a block 20µM
O=C(Cc1cccs1)N/N=C\c1ccc([N+](=O)[O-])s1	Sfp PPTase inh inconclusive, BAZ2B inh inconclusive (no result: L3MBTL1 block)
CSCCC(NC(=O)c1ccccc1Cl)C(=O)N1CC(C)OC(C)C1 (configuration not stated)	none (no result: Sfp PPTase inh)
[O-]/C(=C(\C(=S)Nc1cccc2ccccc12)[n+]1ccccc1)c1cccs1	Sfp PPTase inh inconclusive, BAZ2B inh inconclusive, HP1b chromo inh inconclusive, JMJD2A Tudor inh 79.4µM, L3MBTL1 block inconclusive, G9a block 35.5µM
C=CCn1c(-c2cccn(Cc3ccccc3)c2=O)n[nH]c1=S	JMJD2A Tudor inh 28µM, G9a block 40µM
COc1ccc(-c2nc(C#N)c(N3CCCCCC3)o2)cc1	Sfp PPTase inh inconclusive, BAZ2B inh 28.2µM, JMJD2A Tudor inh inconclusive, L3MBTL1 block inconclusive, G9a block inconclusive
CCCC(=O)NC(c1ccc(N(C)C)cc1)c1c(O)ccc2ccccc12 (configuration not stated)	BAZ2B inh 18µM, HP1b chromo inh 50µM, JMJD2A Tudor inh 32µM, L3MBTL1 block inconclusive, G9a block 32µM
